In PubChem BioAssay one finds composite z-score data, which are given here for 36 molecules.

The assay in a line: probe aCHRDL2 binding to arrayed compounds – biochemical, biotinylated probe, 635/667 nm fluorescence, primary screen (AID 1100). The following applies: small-molecule microarray, higher = more signal.
In turn, `CC(C)CN1CCc2nc(-c3ccccc3)c3c(c2C1)CO[C@@H](C)C3` came in with a composite z-score of -0.291.
The result for `COCC#Cc1ccc([C@@H]2N[C@H](C(=O)O)CC[C@H]2C)cc1` reads -0.0016; that for `C[C@@H](c1ccccc1)N1C(=O)[C@H]2[C@H]3[C@H](O)[C@H](O)CC(=NOC[C@@H](O)COCc4ccco4)[C@H]3CC[C@H]2C1=O`, -1.27; that for `CCOC(=O)[C@H](CC(C)C)NC(=O)CCC1CC(OC(=O)NCc2ccc3c(c2)OCO3)CC2(CCCC(COC(=O)NCCc3ccc(Cl)cc3)O2)O1` (stereo partly specified), -0.514.
To `C#CCCCON=C1C[C@@H](O)[C@@H](O)[C@@H]2[C@@H]3C(=O)N(C4CCCCC4)C(=O)[C@@H]3CC[C@@H]12` belongs -0.287; to `CC(C)=CCCC(C)=CCON=C1C[C@@H](O)[C@@H](O)[C@@H]2[C@@H]3C(=O)N(c4cccc(Oc5ccccc5)c4)C(=O)[C@@H]3CC[C@H]12`, -0.2.
To `COc1ccc(O[C@H]2C=C[C@@H](C#Cc3ccccc3)O[C@@H]2CO)cc1` belongs -0.253.
`CCCNC(=O)OC[C@H]1O[C@H](CCON=C[C@@H](NS(=O)(=O)c2ccc(C)cc2)[C@H](C)C=CCC(=O)OC)C=C[C@@H]1Oc1ccc(OC)cc1`: the composite z-score amounted to 0.0838.
`COC(=O)[C@H](C)NC(=O)CCC1CC(OC(=O)NCc2cccc3ccccc23)CC2(CCCC(COC(=O)NCCCN3CCCC3=O)O2)O1` (stereo partly specified) returned a composite z-score of -0.279.
To `COC(=O)[C@H](C)NC(=O)CCC1CC(OC(=O)NCCc2ccc(F)cc2)CC2(CCCC(COC(=O)NCC3CCCCC3)O2)O1` (stereo partly specified) belongs -0.446; to `COC(=O)[C@H](C)NC(=O)CCC1CC(OC(=O)NCc2ccc3c(c2)OCO3)CC2(CCCC(COC(=O)NCCc3ccc(Cl)cc3)O2)O1` (stereo partly specified), -0.589; to `COc1ccc(COC(=O)NN=C2C[C@@H](O)[C@@H](O)[C@@H]3[C@@H]4C(=O)N([C@@H](C)c5ccccc5)C(=O)[C@@H]4CC[C@@H]23)cc1`, -0.305.
Turning to `COc1ccc(O[C@H]2C=C[C@@H](c3ccccc3)O[C@@H]2COC(=O)CCC(C)=NOC[C@@H](O)COCc2ccco2)cc1`, the composite z-score was 0.0183.
The result for `CCN1C(=O)[C@H]2[C@H]3[C@H](O)[C@H](O)CC(=NOCC(C)C)[C@H]3CC[C@H]2C1=O` reads -0.621; that for `CC(=O)OC[C@H]1O[C@H](C#CCC2CCCCC2)C=C[C@@H]1OC(C)=O`, -0.595.
With `CCN1C(=O)[C@H]2[C@H]3[C@H](O)[C@H](O)CC(=NOC[C@@H](O)[C@H]4O[C@@H]5OC(C)(C)O[C@@H]5[C@H]4O)[C@@H]3CC[C@H]2C1=O`, the composite z-score is -0.461.
On to `C[C@@H]1CC[C@@H](C(=O)O)N[C@H]1c1cccc(N2CCOCC2)c1`, for which the composite z-score is -0.449.
Molecule `CCOC(=O)NN=C1C[C@@H](O)[C@@H](O)[C@@H]2[C@@H]3C(=O)N(c4ccc(F)cc4F)C(=O)[C@@H]3CC[C@H]12` returned a composite z-score of -0.626.
In turn, `CCC1=NOC(CCC2CC(OC(=O)NCc3cccc4c3OCO4)CC3(CCCC(COC(=O)NCCc4ccc(Cl)cc4)O3)O2)C1` (stereo unspecified) showed a composite z-score of -0.341.
`CCOC(=O)CCN1C(=O)[C@H]2[C@H]3[C@H](O)[C@H](O)CC(=NO[C@@H]4O[C@H](CO)[C@@H](O)[C@H](O)[C@H]4O)[C@@H]3CC[C@H]2C1=O` gave a composite z-score of -0.573.
In turn, `CCOC(=O)[C@H](CC(C)C)NC(=O)CCC1CC(OC(=O)NCc2ccc3c(c2)OCO3)CC2(CCCC(COC(=O)NCc3ccccc3)O2)O1` (stereo partly specified) gave a composite z-score of -0.495.
To `CC(C)C(=O)N[C@H]1CCCN1C(=O)C=Cc1ccccc1` belongs -0.43; to `COC(=O)[C@H](C)NC(=O)CCC1CC(OC(=O)NCc2cccc3ccccc23)CC2(CCCC(COC(=O)NCc3ccccc3)O2)O1` (stereo partly specified), -0.459; to `CCOC(=O)[C@H](CC(C)C)NC(=O)CCC1CC(OC(=O)NCCc2ccc(F)cc2)CC2(CCCC(COC(=O)NCc3cccc4ccccc34)O2)O1` (stereo partly specified), -0.224.
`COC(=O)CC=C[C@@H](C)[C@@H](C=NOC(C)CN1CCCCc2nc(C)c(C)cc21)OC` (stereo partly specified) registered a composite z-score of -0.613.
In the case of `CCN1C(=O)[C@H]2[C@H]3[C@H](O)[C@H](O)CC(=NOC[C@@H](O)COCc4ccco4)[C@H]3CC[C@H]2C1=O`, the composite z-score was -2.16.
The molecule `COCCNC(=O)OCC1CCCC2(CC(OC(=O)NCc3cccc4ccccc34)CC(CCC(=O)N[C@@H](C)C(=O)OC)O2)O1` (stereo partly specified) yielded a composite z-score of -0.589.
To `CC(=O)OC[C@H]1O[C@@H](ON=C(C)CCN2CCCCc3nc(C)c(C)cc32)[C@H](OC(C)=O)[C@@H](OC(C)=O)[C@@H]1OC(C)=O` belongs -0.664.
`O=C1C=C[C@@H](O)[C@@H]2[C@@H]3C(=O)N(c4cccc(Oc5ccccc5)c4)C(=O)[C@@H]3CC[C@@H]12` displayed a composite z-score of -0.597.
Take `CCOC(=O)[C@H](CC(C)C)NC(=O)CCC1CC(OC(=O)NCCc2ccc(F)cc2)CC2(CCCC(COC(=O)NCCOC)O2)O1` (stereo partly specified): the composite z-score is -0.411.
The result for `CCN1C(=O)[C@H]2[C@H]3[C@H](O)[C@H](O)CC(=NOC(C)CN4CCCc5nc(C)c(C)cc54)[C@@H]3CC[C@H]2C1=O` (stereo partly specified) reads -0.598; that for `CC(C)=CCCC(C)=CCON=C1[C@H]2CCn3c(=O)n(-c4ccccc4)c(=O)n3[C@H]2[C@H](O)[C@@H]2O[C@H]12`, -0.55; that for `O=C1C=C[C@@H](O)[C@@H]2[C@@H]3C(=O)N(Cc4ccccc4)C(=O)[C@@H]3CC[C@@H]12`, -0.684.
In turn, `CCCCOC(OCCCC)C(O)CSc1ccc2ccccc2c1` (stereo unspecified) gave a composite z-score of -0.392.
As to `CC[C@@H](c1ccccc1)n1c(=O)n2n(c1=O)[C@H]1[C@H](O)[C@@H]3O[C@@H]3C(=NOCc3ccccc3)[C@H]1CC2`, the composite z-score is -0.406.
As to `CC(CCN1CCCc2nc(C)c(C)cc21)=NOC[C@@H](C)[C@H](OCc1ccccc1)C(C)C`, the composite z-score is -0.623.
